Reference: paper PMC5540273 (PLoS ONE, 2017)

Columns and labels:
Settings in all cases: concentration: 1 μM, replicates: in singlicate; n = 1
[1] = test system: PLK2
[2] = test system: PLK3
[3] = test system: PLK4
[4] = test system: PRKCD
[5] = test system: PRKCE
[6] = test system: PRKCH
[7] = test system: PRKCI
[8] = test system: PRKCQ
[9] = test system: PRKD1
[10] = test system: PRKD2
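Further: KINOMEscan kinase panel screen.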

Compound	%Inh [1] [%]	%Inh [2] [%]	%Inh [3] [%]	%Inh [4] [%]	%Inh [5] [%]	%Inh [6] [%]	%Inh [7] [%]	%Inh [8] [%]	%Inh [9] [%]	%Inh [10] [%]
O=C(Nc1n[nH]c2cc(-c3cccs3)ccc12)C1CC1 [SB-731284]	9	28	29	17	11	0	0	0	0	0
Cn1cc(-c2ccc3c(c2)CCN3C(=O)Cc2cc(F)cc(C(F)(F)F)c2)c2c(N)ncnc21 [GSK2635225]	3	0	0	18	1	0	0	17	0	14
CN1CCN(Cc2ccc(NC(=O)Nc3ccc(N(C)c4ccnc(Nc5ccc(CS(C)(=O)=O)cc5)n4)cc3)cc2)CC1.Cl [GW827654]	12	3	90	5	5	0	23	38	23	27
O=C(Nc1n[nH]c2nc(-c3ccccc3)ccc12)C1CC1 [SB-708999]	0	0	17	0	2	24	27	0	0	7
N#CC1(c2cccc(C(=O)Nc3cccc(Oc4ccc5nc(NC(=O)C6CC6)sc5n4)c3)c2)CC1	5	21	0	5	9	0	18	40	40	0
Cc1ccc(C)c(NC(=O)Nc2ccc(C)c(-c3ccc(C(=O)Nc4ccncc4)cc3)c2)c1 [GSK1398473]	0	0	0	0	4	10	0	32	8	3
Cl.N#CCc1ccc(Nc2nccc(Nc3ccc(Oc4ccccc4)cc3)n2)cc1 [GW639905]	0	0	1	0	6	0	4	0	0	0
COc1cccc2c(-c3ccncc3)c(-c3ccc(F)cc3)nn12 [GW468513]	0	0	0	6	25	30	26	41	29	20
Nc1ncc(-c2ccc3nccc(-c4ccncc4)c3c2)cc1S(=O)(=O)N1CCCCC1 [GSK1693850]	30	27	0	15	31	36	9	0	0	4
Cc1ccc(NC(=O)c2ccc(Cl)c(Cl)c2)cc1-c1ccc(C(=O)Nc2ccncc2)cc1 [GSK1398460]	0	0	8	0	10	22	0	15	15	0
CC(C)NCC(Cc1ccccc1)NC(=O)c1cc(Br)c(-c2ccnc3[nH]ccc23)s1.Cl.Cl (centres unmarked) [GSK1383281]	13	38	90.1	84	89	82	19	50	75	71
Cn1cc(-c2cnc(N)c3c(-c4ccc5c(c4)CCN5C(=O)Cc4ccccc4)csc23)cn1 [GSK2593074]	41	16	19	9	0	0	0	0	6	0
Cc1ccc(NC(=O)c2cccc(N3CCCCC3)c2)cc1-c1ccc(C(=O)NCC2CC2)cc1 [GSK1917008]	0	0	0	10	3	19	5	0	0	0
O=C(Nc1n[nH]c2nc(-c3cccc(O)c3)ccc12)C1CC1 [SB-711805]	11	14	31	1	83	0	13	0	0	20
CN(c1ccc(NC(=O)Nc2cccc(Cl)c2)cc1)c1ccnc(N)n1.Cl [GW830707]	14	3	14	7	28	0	0	0	0	0
CNc1nccc(-c2ccc3c(N)n[nH]c3c2)n1 [GSK2206003]	0	0	0	27	15	25	17	9	19	20
Nc1cccc(-c2ccc3c(N)n[nH]c3c2)c1 [GSK2193613]	0	0	4	68	11	61	0	20	0	2
